# Laboratory results from PubChem BioAssay (NCI).
# Compounds without any hit were thinned out: in the full panel of roughly 79,000, 15% have a hit. Unmarked numbers belong to inactive results. The source made the active and inactive calls. Rule as the data show it: active = growth inhibition above about 70%; inactive = the rest.
# Experiments:
# [1] = NCI Yeast Anticancer Drug Screen. Data for the rad52 strain (AID 147);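 also: 0% = growth of vehicle-treated control cultures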; details: S. cerevisiae rad52 mutant growth inhibition, stronger effect = higher value
# Method in brief: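 The repair-mutant yeast strain was incubated with compounds, then growth was read and inhibition derived relative to vehicle.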
# [2] = NCI Yeast Anticancer Drug Screen. Data for the wt1 strain (AID 149);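 also: 0% = growth of vehicle-treated wt1 cultures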; details: S. cerevisiae wt1 strain (SPY 50644) growth inhibition, stronger effect = higher value
# Method in brief: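 wt1 yeast, compound-treated; % growth inhibition vs vehicle control.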
# [3] = NCI Yeast Anticancer Drug Screen. Data for the rad50EPP+ strain (AID 151);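 also: 0% = growth of vehicle-treated control cultures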; details: S. cerevisiae rad50 mutant strain, stronger effect = higher value
# Method in brief: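 Vehicle-normalised growth inhibition; rad50EPP+ yeast strain, altered in DNA damage repair, compound-treated.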
# [4] = NCI Yeast Anticancer Drug Screen. Data for the mgt1 strain (AID 153); details: S. cerevisiae mgt1 mutant growth inhibition, stronger effect = higher value
# Method in brief: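 Vehicle-normalized growth inhibition is determined in mgt1 yeast, a strain selected for a defined alteration in DNA repair or cell cycle control.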
# [5] = NCI Yeast Anticancer Drug Screen. Data for the rad50 strain (AID 155);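 also: 0% = growth of vehicle-only cultures of the same strain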; details: S. cerevisiae rad50 strain growth inhibition, stronger effect = higher value
# Method in brief: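 Genetically altered yeast (DNA repair pathway); compound treatment; growth inhibition vs vehicle ctrl.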
# [6] = NCI Yeast Anticancer Drug Screen. Data for the mec2-1 strain (AID 157); details: S. cerevisiae mec2-1 strain, stronger effect = higher value
# Method in brief: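 Mutant yeast (mec2-1) grown with compound; growth inhibition relative to vehicle control reported.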
# [7] = NCI Yeast Anticancer Drug Screen. Data for the rad14 strain (AID 159);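 also: 0% = growth of vehicle-treated control cultures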; details: S. cerevisiae rad14 strain growth inhibition, stronger effect = higher value
# Method in brief: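 Test compounds were applied to a repair-deficient yeast strain. Its growth was then compared with that of cultures given vehicle alone, and inhibition was expressed relative to those controls.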
# [8] = NCI Yeast Anticancer Drug Screen. Data for the sgs1 mgt1 strain (AID 161);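 also: 0% = growth of cultures given vehicle only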; details: S. cerevisiae sgs1 mgt1 strain, stronger effect = higher value
# Method in brief: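 This yeast growth screen uses a strain with defined DNA-repair lesions; compound-treated growth is compared with vehicle-treated growth.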
# [9] = NCI Yeast Anticancer Drug Screen. Data for the CLN2oe strain (AID 163);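 also: 0% = growth of vehicle-only control cultures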; details: S. cerevisiae CLN2oe strain, stronger effect = higher value
# Method in brief: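 Compounds are applied to yeast harbouring a defined cell-cycle control change; reduced growth compared with vehicle-treated controls gives the value.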
# [10] = NCI Yeast Anticancer Drug Screen. Data for the cln2 rad14 strain (AID 165);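 also: 0% = growth equal to vehicle treated cultures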; details: S. cerevisiae cln2 rad14 strain, stronger effect = higher value
# Method in brief: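 Readout is yeast growth inhibition versus vehicle-treated controls, using a strain with cln2 and rad14 alterations exposed to compound.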
# [11] = NCI Yeast Anticancer Drug Screen. Data for the bub3 strain (AID 167); details: S. cerevisiae bub3 mutant strain, stronger effect = higher value
# Method in brief: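 Yeast carrying a defined mutation is treated with each compound, and growth is compared with that of vehicle-exposed cells to give inhibition.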
# [12] = NCI Yeast Anticancer Drug Screen. Data for the wt2 strain (AID 169);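 also: 0% = growth of vehicle-treated yeast cultures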; details: S. cerevisiae wt2 strain growth inhibition, stronger effect = higher value
# Method in brief: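 Against vehicle-treated controls, the growth of yeast exposed to each compound was compared, and the inhibition was recorded.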
# [13] = NCI Yeast Anticancer Drug Screen. Data for the mlh1 strain (AID 171);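 also: 0% = growth of vehicle-treated control cultures of the same strain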; details: S. cerevisiae mlh1 strain growth inhibition, stronger effect = higher value
# Method in brief: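 Measured: yeast growth. Reference: vehicle-treated controls. Organism: strain with a defined alteration affecting DNA damage repair or cell cycle control, treated with compound.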
# [14] = NCI Yeast Anticancer Drug Screen. Data for the sgs1 strain (AID 173);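 also: 0% = growth of vehicle-only control cultures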; details: S. cerevisiae sgs1 mutant, stronger effect = higher value
# Method in brief: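 Each compound was added to cultures of the altered yeast strain. Growth was recorded, and inhibition was derived by comparison with vehicle controls.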
# [15] = NCI Yeast Anticancer Drug Screen. Data for the mlh1 rad18 strain (AID 175); details: S. cerevisiae mlh1 rad18 strain growth inhibition, stronger effect = higher value
# Method in brief: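 Genetically defined yeast (DNA repair-deficient) exposed to compounds; growth inhibition determined relative to vehicle.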
# [16] = NCI Yeast Anticancer Drug Screen. Data for the rad18 strain (AID 177); details: S. cerevisiae rad18 mutant growth inhibition, stronger effect = higher value
# Method in brief: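 Vehicle-treated cultures served as the baseline for scoring compound-induced growth inhibition in DNA-repair-mutant yeast.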
# [17] = at 5.0 µM (retest, dose inferred, filed as 0.5)
# [18] = at 50.0 µM (retest, dose inferred, filed as 5.0)
structure (smiles),measurement,setting,value
O=C1NC(c2c(Cl)cccc2Cl)Nc2ccccc21 (stereo not given),growth inhibition,[1]; at 1.2 µM,9%
same,growth inhibition,[1]; at 3.7 µM,9%
same,growth inhibition,[1]; at 11.0 µM,12%
same,growth inhibition,[1]; at 33.0 µM,75% (active)
same,growth inhibition,[1]; at 100.0 µM,95% (active)
same,growth inhibition,[2]; at 1.2 µM,-25%
same,growth inhibition,[2]; at 3.7 µM,-26%
same,growth inhibition,[2]; at 11.0 µM,-22%
same,growth inhibition,[2]; at 33.0 µM,52%
same,growth inhibition,[2]; at 100.0 µM,91% (active)
same,growth inhibition,[3]; at 1.2 µM,-12%
same,growth inhibition,[3]; at 3.7 µM,-21%
same,growth inhibition,[3]; at 11.0 µM,-18%
same,growth inhibition,[3]; at 33.0 µM,-14%
same,growth inhibition,[3]; at 100.0 µM,6%
same,growth inhibition,[4]; at 1.2 µM,-14%
same,growth inhibition,[4]; at 3.7 µM,-9%
same,growth inhibition,[4]; at 11.0 µM,5%
same,growth inhibition,[4]; at 33.0 µM,63%
same,growth inhibition,[4]; at 100.0 µM,96% (active)
same,growth inhibition,[5]; at 1.2 µM,12%
same,growth inhibition,[5]; at 3.7 µM,4%
same,growth inhibition,[5]; [17],86% (active)
same,growth inhibition,[5]; at 11.0 µM,10%
same,growth inhibition,[5]; at 33.0 µM,72% (active)
same,growth inhibition,[5]; [18],100% (active)
same,growth inhibition,[5]; at 50.0 µM,83.7% (active)
same,growth inhibition,[5]; at 100.0 µM,91% (active)
same,growth inhibition,[6]; at 1.2 µM,-1%
same,growth inhibition,[6]; at 3.7 µM,-9%
same,growth inhibition,[6]; [17],92% (active)
same,growth inhibition,[6]; at 11.0 µM,-9%
same,growth inhibition,[6]; at 33.0 µM,63%
same,growth inhibition,[6]; [18],100% (active)
same,growth inhibition,[6]; at 50.0 µM,83.7% (active)
same,growth inhibition,[6]; at 100.0 µM,94% (active)
same,growth inhibition,[7]; at 1.2 µM,-44%
same,growth inhibition,[7]; at 3.7 µM,-32%
same,growth inhibition,[7]; at 11.0 µM,-28%
same,growth inhibition,[7]; at 33.0 µM,58%
same,growth inhibition,[7]; at 100.0 µM,89% (active)
same,growth inhibition,[8]; [17],-3%
same,growth inhibition,[8]; [18],87% (active)
same,growth inhibition,[9]; at 1.2 µM,14%
same,growth inhibition,[9]; at 3.7 µM,2%
same,growth inhibition,[9]; at 11.0 µM,-7%
same,growth inhibition,[9]; at 33.0 µM,54%
same,growth inhibition,[9]; at 100.0 µM,93% (active)
same,growth inhibition,[10]; [17],12%
same,growth inhibition,[10]; [18],90% (active)
same,growth inhibition,[11]; at 1.2 µM,4%
same,growth inhibition,[11]; at 3.7 µM,15%
same,growth inhibition,[11]; [17],-1%
same,growth inhibition,[11]; at 11.0 µM,16%
same,growth inhibition,[11]; at 33.0 µM,78% (active)
same,growth inhibition,[11]; [18],87% (active)
same,growth inhibition,[11]; at 100.0 µM,94% (active)
same,growth inhibition,[12]; at 1.2 µM,-28%
same,growth inhibition,[12]; at 3.7 µM,-32%
same,growth inhibition,[12]; at 11.0 µM,-26%
same,growth inhibition,[12]; at 33.0 µM,39%
same,growth inhibition,[12]; at 100.0 µM,89% (active)
same,growth inhibition,[13]; at 1.2 µM,-35%
same,growth inhibition,[13]; at 3.7 µM,-29%
same,growth inhibition,[13]; at 11.0 µM,-40%
same,growth inhibition,[13]; at 33.0 µM,35%
same,growth inhibition,[13]; at 100.0 µM,87% (active)
same,growth inhibition,[14]; at 1.2 µM,-27%
same,growth inhibition,[14]; at 3.7 µM,-33%
same,growth inhibition,[14]; at 11.0 µM,-25%
same,growth inhibition,[14]; at 33.0 µM,41%
same,growth inhibition,[14]; at 100.0 µM,88% (active)
same,growth inhibition,[15]; [17],71% (active)
same,growth inhibition,[15]; [18],100% (active)
same,growth inhibition,[15]; at 50.0 µM,84.5% (active)
same,growth inhibition,[16]; at 1.2 µM,0%
same,growth inhibition,[16]; at 3.7 µM,-2%
same,growth inhibition,[16]; at 11.0 µM,0%
same,growth inhibition,[16]; at 33.0 µM,74% (active)
same,growth inhibition,[16]; at 100.0 µM,93% (active)
NNC(=S)Nc1cccc(Cl)c1,growth inhibition,[1]; at 1.2 µM,-16%
same,growth inhibition,[1]; at 3.7 µM,-26%
same,growth inhibition,[1]; at 11.0 µM,-16%
same,growth inhibition,[1]; at 33.0 µM,6%
same,growth inhibition,[1]; at 100.0 µM,79% (active)
same,growth inhibition,[2]; at 1.2 µM,-8%
same,growth inhibition,[2]; at 3.7 µM,-8%
same,growth inhibition,[2]; at 11.0 µM,-14%
same,growth inhibition,[2]; at 33.0 µM,14%
same,growth inhibition,[2]; at 100.0 µM,86% (active)
same,growth inhibition,[3]; at 1.2 µM,-29%
same,growth inhibition,[3]; at 3.7 µM,-28%
same,growth inhibition,[3]; at 11.0 µM,-31%
same,growth inhibition,[3]; at 33.0 µM,-55%
same,growth inhibition,[3]; at 100.0 µM,-47%
same,growth inhibition,[4]; at 1.2 µM,-18%
same,growth inhibition,[4]; at 3.7 µM,-19%
same,growth inhibition,[4]; at 11.0 µM,20%
same,growth inhibition,[4]; at 33.0 µM,68%
same,growth inhibition,[4]; at 100.0 µM,97% (active)
same,growth inhibition,[5]; at 1.2 µM,-33%
same,growth inhibition,[5]; at 3.7 µM,-36%
same,growth inhibition,[5]; [17],58%
same,growth inhibition,[5]; at 11.0 µM,-20%
same,growth inhibition,[5]; at 33.0 µM,27%
same,growth inhibition,[5]; [18],58%
same,growth inhibition,[5]; at 50.0 µM,76% (active)
same,growth inhibition,[5]; at 100.0 µM,92% (active)
same,growth inhibition,[6]; at 1.2 µM,-54%
same,growth inhibition,[6]; at 3.7 µM,-41%
same,growth inhibition,[6]; [17],63%
same,growth inhibition,[6]; at 11.0 µM,-40%
same,growth inhibition,[6]; at 33.0 µM,-5%
same,growth inhibition,[6]; [18],58%
same,growth inhibition,[6]; at 50.0 µM,78.6% (active)
same,growth inhibition,[6]; at 100.0 µM,91% (active)
same,growth inhibition,[7]; at 1.2 µM,-27%
same,growth inhibition,[7]; at 3.7 µM,-25%
same,growth inhibition,[7]; at 11.0 µM,-28%
same,growth inhibition,[7]; at 33.0 µM,26%
same,growth inhibition,[7]; at 100.0 µM,95% (active)
same,growth inhibition,[8]; [17],9%
same,growth inhibition,[8]; [18],97% (active)
same,growth inhibition,[9]; at 1.2 µM,0%
same,growth inhibition,[9]; at 3.7 µM,15%
same,growth inhibition,[9]; at 11.0 µM,-3%
same,growth inhibition,[9]; at 33.0 µM,3%
same,growth inhibition,[9]; at 100.0 µM,71% (active)
same,growth inhibition,[10]; [17],66%
same,growth inhibition,[10]; [18],96% (active)
same,growth inhibition,[11]; at 1.2 µM,-12%
same,growth inhibition,[11]; at 3.7 µM,-9%
same,growth inhibition,[11]; [17],31%
same,growth inhibition,[11]; at 11.0 µM,-9%
same,growth inhibition,[11]; at 33.0 µM,35%
same,growth inhibition,[11]; [18],95% (active)
same,growth inhibition,[11]; at 100.0 µM,90% (active)
same,growth inhibition,[12]; at 1.2 µM,-27%
same,growth inhibition,[12]; at 3.7 µM,-23%
same,growth inhibition,[12]; at 11.0 µM,-25%
same,growth inhibition,[12]; at 33.0 µM,8%
same,growth inhibition,[12]; at 100.0 µM,87% (active)
same,growth inhibition,[13]; at 1.2 µM,-6%
same,growth inhibition,[13]; at 3.7 µM,-17%
same,growth inhibition,[13]; at 11.0 µM,-8%
same,growth inhibition,[13]; at 33.0 µM,45%
same,growth inhibition,[13]; at 100.0 µM,95% (active)
same,growth inhibition,[14]; at 1.2 µM,-18%
same,growth inhibition,[14]; at 3.7 µM,-22%
same,growth inhibition,[14]; at 11.0 µM,-8%
same,growth inhibition,[14]; at 33.0 µM,32%
same,growth inhibition,[14]; at 100.0 µM,89% (active)
same,growth inhibition,[15]; [17],40%
same,growth inhibition,[15]; [18],54%
same,growth inhibition,[15]; at 50.0 µM,75.1% (active)
same,growth inhibition,[16]; at 1.2 µM,-17%
same,growth inhibition,[16]; at 3.7 µM,-11%
same,growth inhibition,[16]; at 11.0 µM,-6%
same,growth inhibition,[16]; at 33.0 µM,24%
same,growth inhibition,[16]; at 100.0 µM,88% (active)
